From PubChem BioAssay (NCATS)
Results filed as inconclusive are left out. Activity calls are given as the source filed them. Calls follow the shape of the dose curve; as a rule, active = well fitted curve in the direction sought with a large enough effect; inconclusive = small, poorly fitted or top-dose-only effect, or another doubt; inactive = no such curve, though single readings can be large; an effect the other way counts as inactive or inconclusive.

How the values were obtained:
MCC-13 = assay: qHTS assay to identify novel small-molecules to repurpose for Merkel cell carcinoma treatment (AID 1296009); conditions: MCC and control cell lines, CellTiter-Glo viability, 72 h; series mostly up to 46 µM; also: nearly all actives have a fitted effect of over 60% in size
In short: (§1)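 Luminescence from CellTiter-Glo, read 10 min after addition at room temperature, reported viability following a 72 hr, 37 degree celsius treatment with NPC or MIPE compounds in titration; values normalized to plate controls.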

MCC-26 = assay: as above; conditions: MCC and control cell lines, CellTiter-Glo viability, 72 h; series mostly up to 46 µM
In short: as §1

MKL-1 = assay: as above; conditions: MCC and control cell lines, CellTiter-Glo viability, 72 h; series mostly up to 46 µM
In short: as §1

MKL-2 = assay: as above; conditions: MCC and control cell lines, CellTiter-Glo viability, 72 h; series mostly up to 46 µM
In short: as §1

UISO = assay: as above; conditions: MCC and control cell lines, CellTiter-Glo viability, 72 h; series mostly up to 46 µM
In short: as §1

WaGa = assay: as above; conditions: MCC and control cell lines, CellTiter-Glo viability, 72 h; series mostly up to 46 µM
In short: as §1

C33A = assay: Primary qHTS to identify gynecologic anti-cancer compounds using libraries of approved drugs and bioactive compounds (AID 1345084); conditions: Gynecologic cancer cell panel viability, ATPlite luminescence, 48 h; series mostly up to 57.5 µM; also: nearly all actives have a fitted effect of over 55% in size
In short: (§2)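 Cells, 1,000 per well, plated 16 h, then exposed 48 h at 37 C to compounds. Viability by ATPlite luminescence after 15 min at room temperature.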

CAOV3 = assay: as above; conditions: Gynecologic cancer cell panel viability, ATPlite luminescence, 48 h; series mostly up to 57.5 µM
In short: as §2

CASKI = assay: as above; conditions: Gynecologic cancer cell panel viability, ATPlite luminescence, 48 h; series mostly up to 57.5 µM
In short: as §2

Es-2 = assay: as above; conditions: Gynecologic cancer cell panel viability, ATPlite luminescence, 48 h; series mostly up to 57.5 µM
In short: as §2

HeLa = assay: as above; conditions: Gynecologic cancer cell panel viability, ATPlite luminescence, 48 h; series mostly up to 57.5 µM
In short: as §2

Hek293T = assay: as above; conditions: Gynecologic cancer cell panel viability, ATPlite luminescence, 48 h, control line for the selectivity index; series mostly up to 57.5 µM
In short: as §2

JEG-3 = assay: as above; conditions: Gynecologic cancer cell panel viability, ATPlite luminescence, 48 h; series mostly up to 57.5 µM
In short: as §2

OV90 = assay: as above; conditions: Gynecologic cancer cell panel viability, ATPlite luminescence, 48 h; series mostly up to 57.5 µM
In short: as §2

PA-1 = assay: as above; conditions: Gynecologic cancer cell panel viability, ATPlite luminescence, 48 h; series mostly up to 57.5 µM
In short: as §2

SKOV3 = assay: as above; conditions: Gynecologic cancer cell panel viability, ATPlite luminescence, 48 h; series mostly up to 57.5 µM
In short: as §2

Tov-21-G = assay: as above; conditions: Gynecologic cancer cell panel viability, ATPlite luminescence, 48 h; series mostly up to 57.5 µM
In short: as §2

Tov112D = assay: as above; conditions: Gynecologic cancer cell panel viability, ATPlite luminescence, 48 h; series mostly up to 57.5 µM
In short: as §2

[1] = Drug repurposing screens with cells derived from glioblastoma tumor samples (AID 1345199); conditions: GBM patient neurospheres viability, ATP luminescence, 48 h; also: nearly all actives have a fitted effect of over 40% in size; also: potency is read from the fitted curve at half-maximal effect
In short: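 Primary testing used CD133+ neurospheres from four GBM patients, seven concentrations, 48 h exposure and ATP-based viability; confirmation added three slower-growing patient lines.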

NIH3T3 = assay: qHTS assay to identify novel small-molecules to repurpose for Merkel cell carcinoma treatment (AID 1296009); conditions: MCC and control cell lines, CellTiter-Glo viability, 72 h; at 44.8 µM (top of the series) unless noted; also: nearly all actives have a fitted effect of over 60% in size
In short: as §1

[2] = at 45.9 µM (top of the series), tumour line B
[3] = at 45.9 µM (top of the series), tumour line D
[4] = at 46.1 µM (top of the series), tumour line C
[5] = at 46 µM (top of the series), tumour line A
% is scaled to controls: 0 for no effect and ±100 for the full control effect.

NCc1ccc(S(N)(=O)=O)cc1
inactive: outcome (MCC-13) | outcome (MCC-26) | outcome (MKL-1) | outcome (MKL-2) | outcome (UISO) | outcome (WaGa) | outcome (C33A) | outcome (CAOV3) | outcome (CASKI) | outcome (Es-2) | outcome (HeLa) | outcome (Hek293T) | outcome (JEG-3) | Potency (OV90) | outcome (PA-1) | outcome (SKOV3) | outcome (Tov-21-G) | outcome (Tov112D) | activity, negative = cell killing ([1]; at 20 µM (top of the series), tumour line C) 8.51% | activity, negative = cell killing ([1]; at 21.2 µM (top of the series), tumour line B) -1.96% | activity, negative = cell killing ([1]; at 21.2 µM (top of the series), tumour line D) -7.46%

CCCCCCCCCCCCCCCCCCO
inactive: outcome (MCC-13) | outcome (MCC-26) | outcome (MKL-1) | outcome (MKL-2) | outcome (NIH3T3) | outcome (UISO) | outcome (WaGa) | outcome (C33A) | outcome (CAOV3) | outcome (CASKI) | outcome (Es-2) | outcome (HeLa) | outcome (Hek293T) | outcome (JEG-3) | Potency (OV90) | outcome (SKOV3) | outcome (Tov-21-G) | outcome (Tov112D) | activity, negative = cell killing [1, 2] -13.2% | activity, negative = cell killing [1, 3] -6.74% | activity, negative = cell killing [1, 4] -1.06%

O=C(O)CNC(=O)c1ccccc1I
inactive: outcome (MCC-13) | outcome (MCC-26) | outcome (MKL-1) | outcome (MKL-2) | outcome (NIH3T3) | outcome (UISO) | outcome (WaGa) | outcome (C33A) | outcome (CASKI) | outcome (Es-2) | outcome (HeLa) | outcome (Hek293T) | outcome (JEG-3) | Potency (OV90) | outcome (PA-1) | outcome (Tov-21-G) | outcome (Tov112D) | activity, negative = cell killing [1, 2] -1.24% | activity, negative = cell killing [1, 3] 4.71% | activity, negative = cell killing [1, 5] -24.5% | activity, negative = cell killing [1, 4] -16.1%

O=C(O)Cn1c(C(=O)Nc2nc(-c3ccccc3Cl)cs2)cc2ccccc21
inactive: outcome (MCC-13) | outcome (MCC-26) | outcome (MKL-1) | outcome (MKL-2) | outcome (NIH3T3) | outcome (UISO) | outcome (WaGa) | outcome (C33A) | outcome (CAOV3) | outcome (CASKI) | outcome (Es-2) | outcome (HeLa) | outcome (Hek293T) | outcome (JEG-3) | Potency (OV90) | outcome (PA-1) | outcome (Tov-21-G) | outcome (Tov112D) | activity, negative = cell killing [1, 2] -16.8% | activity, negative = cell killing [1, 3] -18.1% | activity, negative = cell killing [1, 5] -41.5%

CC[C@]12CCCN3CCc4c(n(c5ccccc45)[C@@](O)(C(=O)OC)C1)[C@@H]32
inactive: outcome (MCC-13) | outcome (MCC-26) | outcome (MKL-1) | outcome (MKL-2) | outcome (NIH3T3) | outcome (UISO) | outcome (WaGa) | outcome (C33A) | outcome (CAOV3) | outcome (CASKI) | outcome (Es-2) | outcome (HeLa) | outcome (Hek293T) | outcome (JEG-3) | Potency (OV90) | outcome (PA-1) | outcome (Tov-21-G) | outcome (Tov112D) | activity, negative = cell killing [1, 2] -12.1% | activity, negative = cell killing [1, 3] 5.83% | activity, negative = cell killing [1, 4] -21.5%
active: Potency ([1]; tumour line A) 17.8 µM

CCCCCCCCCCOc1cc2c(=O)c(C(=O)OCC)c[nH]c2cc1OCC
inactive: activity change, negative = cytotoxicity (MCC-13) 9.19% [at 4.84 µM] | activity change, negative = cytotoxicity (MCC-26) -1.97% [at 4.84 µM] | activity change, negative = cytotoxicity (MKL-1) -4.83% [at 4.84 µM] | activity change, negative = cytotoxicity (MKL-2) 10.7% [at 4.84 µM] | activity change, negative = cytotoxicity (UISO) 13.6% [at 4.84 µM] | activity change, negative = cytotoxicity (WaGa) -1.72% [at 4.84 µM] | activity change, negative = cytotoxicity (C33A) 1.85% [at 6.55 µM] | activity change, negative = cytotoxicity (CAOV3) 22.4% [at 6.55 µM] | activity change, negative = cytotoxicity (CASKI) 19.5% [at 6.55 µM] | activity change, negative = cytotoxicity (Es-2) -0.35% [at 6.55 µM] | activity change, negative = cytotoxicity (HeLa) -1.47% [at 6.55 µM] | activity change, negative = cytotoxicity (Hek293T) 4.2% [at 6.55 µM] | activity change, negative = cytotoxicity (JEG-3) 6.94% [at 6.55 µM] | activity change, negative = cytotoxicity (OV90) -2.35% [at 6.55 µM] | activity change, negative = cytotoxicity (PA-1) -2.19% [at 6.55 µM] | activity change, negative = cytotoxicity (SKOV3) 0.739% [at 6.55 µM] | activity change, negative = cytotoxicity (Tov-21-G) 1.05% [at 6.55 µM] | activity change, negative = cytotoxicity (Tov112D) -6.94% [at 6.55 µM] | activity, negative = cell killing [1, 2] 2.17% | activity, negative = cell killing [1, 3] -20.1% | activity, negative = cell killing [1, 4] -26.1%

CC(=O)N[C@H]1[C@H]([C@H](O)[C@H](O)CO)OC(C(=O)O)=C[C@@H]1N=C(N)N
inactive: outcome (MCC-13) | outcome (MCC-26) | outcome (MKL-1) | outcome (MKL-2) | outcome (NIH3T3) | outcome (UISO) | outcome (WaGa) | outcome (C33A) | outcome (CASKI) | outcome (Es-2) | outcome (HeLa) | outcome (Hek293T) | outcome (JEG-3) | Potency (OV90) | outcome (PA-1) | outcome (SKOV3) | outcome (Tov-21-G) | outcome (Tov112D) | activity, negative = cell killing [1, 2] -18.7% | activity, negative = cell killing [1, 3] -2.37% | activity, negative = cell killing [1, 5] -22.1% | activity, negative = cell killing [1, 4] -20.3%

Cc1cccc(C)c1NC(=O)CC12CCCN1CCC2
inactive: outcome (MCC-13) | outcome (MCC-26) | outcome (MKL-1) | outcome (MKL-2) | outcome (UISO) | outcome (WaGa) | outcome (C33A) | outcome (CAOV3) | outcome (CASKI) | outcome (Es-2) | outcome (HeLa) | outcome (Hek293T) | outcome (JEG-3) | Potency (OV90) | outcome (PA-1) | outcome (SKOV3) | outcome (Tov-21-G) | outcome (Tov112D) | activity, negative = cell killing [1, 2] -10.6% | activity, negative = cell killing [1, 3] -15.8%

Cc1ccsc1C(=CCCN1CCC[C@@H](C(=O)O)C1)c1sccc1C
inactive: outcome (MCC-13) | outcome (MCC-26) | outcome (MKL-1) | outcome (MKL-2) | outcome (UISO) | outcome (WaGa) | outcome (C33A) | outcome (CAOV3) | outcome (CASKI) | outcome (Es-2) | outcome (HeLa) | outcome (Hek293T) | outcome (JEG-3) | Potency (OV90) | outcome (PA-1) | outcome (SKOV3) | outcome (Tov-21-G) | outcome (Tov112D) | activity, negative = cell killing [1, 2] -2.91% | activity, negative = cell killing [1, 3] -7.39% | activity, negative = cell killing [1, 4] 2.1%

C/C(=C(\CCO)SS/C(CCO)=C(\C)N(C=O)Cc1cnc(C)nc1N)N(C=O)Cc1cnc(C)nc1N
inactive: outcome (MCC-13) | outcome (MCC-26) | outcome (MKL-1) | outcome (MKL-2) | outcome (UISO) | outcome (WaGa) | outcome (C33A) | outcome (CAOV3) | outcome (CASKI) | outcome (Es-2) | outcome (HeLa) | outcome (Hek293T) | outcome (JEG-3) | Potency (OV90) | outcome (PA-1) | outcome (SKOV3) | outcome (Tov-21-G) | outcome (Tov112D) | activity, negative = cell killing [1, 2] 0.803% | activity, negative = cell killing [1, 3] 1.23% | activity, negative = cell killing [1, 5] -2.85% | activity, negative = cell killing [1, 4] 0.411%

CCc1nnc(NS(=O)(=O)c2ccc(N)cc2)s1
inactive: outcome (MCC-13) | outcome (MCC-26) | outcome (MKL-1) | outcome (MKL-2) | outcome (UISO) | outcome (WaGa) | outcome (C33A) | outcome (CAOV3) | outcome (CASKI) | outcome (Es-2) | outcome (HeLa) | outcome (Hek293T) | outcome (JEG-3) | Potency (OV90) | outcome (PA-1) | outcome (SKOV3) | outcome (Tov-21-G) | outcome (Tov112D) | activity, negative = cell killing [1, 2] -21.8% | activity, negative = cell killing [1, 3] -9.53% | activity, negative = cell killing [1, 5] -28.8% | activity, negative = cell killing [1, 4] -20.9%

Cc1c(N(C)C)c(=O)n(-c2ccccc2)n1C
inactive: outcome (MCC-13) | outcome (MCC-26) | outcome (MKL-1) | outcome (MKL-2) | outcome (UISO) | outcome (WaGa) | outcome (C33A) | outcome (CAOV3) | outcome (CASKI) | outcome (Es-2) | outcome (HeLa) | outcome (Hek293T) | outcome (JEG-3) | Potency (OV90) | outcome (PA-1) | outcome (SKOV3) | outcome (Tov-21-G) | outcome (Tov112D) | activity, negative = cell killing [1, 2] -5.14% | activity, negative = cell killing [1, 3] -8.5% | activity, negative = cell killing [1, 5] -17.7% | activity, negative = cell killing [1, 4] -17.7%
